Test results reported in PubChem BioAssay AID778 (Sanford-Burnham Center for Chemical Genomics, 2007).
The campaign covered roughly 96,000 compounds. About 20,000 (21%) were called active. These entries were drawn from the full list. A number with no mark means an inactive call.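 The calls were made as follows: active = CYP2C19 inhibition above a set limit at 5 µM in the primary screen (cut at about 50% in these data); inactive = the rest.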

molecular target: Cytochrome P450 2C19 (Homo sapiens) (UniProt P33261); assay: blockers of cytochrome P450 2C19 activity – biochemical, luminescence, ADME assay, primary screen (AID 778); conditions: CYP2C19 Supersomes, luciferin-H EGE luminescence, 30 min; at 5 µM; stronger effect = higher value;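 also: plate controls were negative control wells for no effect and 2.5 mM tranylcypromine positive control for full effect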
Sequence (P33261 whole entry, looked up): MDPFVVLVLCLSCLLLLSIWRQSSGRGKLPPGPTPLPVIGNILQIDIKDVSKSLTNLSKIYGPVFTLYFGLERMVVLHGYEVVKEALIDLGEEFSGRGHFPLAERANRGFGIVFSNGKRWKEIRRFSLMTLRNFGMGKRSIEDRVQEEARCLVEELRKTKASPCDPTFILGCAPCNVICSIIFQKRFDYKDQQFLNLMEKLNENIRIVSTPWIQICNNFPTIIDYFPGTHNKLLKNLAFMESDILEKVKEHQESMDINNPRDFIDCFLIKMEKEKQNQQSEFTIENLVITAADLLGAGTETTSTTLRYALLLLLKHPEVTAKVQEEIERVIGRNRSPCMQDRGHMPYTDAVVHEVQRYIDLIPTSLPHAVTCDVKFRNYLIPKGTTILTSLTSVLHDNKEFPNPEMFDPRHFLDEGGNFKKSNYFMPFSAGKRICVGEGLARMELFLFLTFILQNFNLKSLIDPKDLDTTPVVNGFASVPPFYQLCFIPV

| SMILES | inhibition |
| --- | --- |
| CCOc1ccccc1N(CC(=O)NC1CCCCC1)C(=O)CCCC(=O)Nc1ccccn1 | 68.9% (active) |
| Cn1c(=O)cc(OCCCC(=O)N2CCN(c3ccccn3)CC2)c2ccccc21 | 30.2% |
| COC(=O)c1ccc(CN(c2ccccc2OC)S(=O)(=O)c2cccs2)o1 | 98.5% (active) |
| COc1ccc(S(=O)(=O)Nc2c(C)n(C)n(-c3ccccc3)c2=O)cc1 | -4.1% |
| CCOC(=O)Nc1ccc(S(=O)(=O)N(C)C(C)C)cc1 | 19.6% |
| COC(=O)c1ccc(NC(=O)c2ccccc2NS(=O)(=O)c2ccccc2)cc1 | 41.7% |
| O=c1oc2c(Cl)cc(Cl)cc2cc1-c1nnc(Nc2ccccc2F)s1 | -3.7% |
| CCCCOc1ccc(NC(=O)CSCC(=O)OCC)cc1 | 14.3% |
| N#Cc1c(N)nc2c3c(sc(=N)c2c1N)NC(=O)CC3c1ccccc1Cl (stereo not given) | -0.8% |
| CCOC(=O)C(C)Oc1cccc2c(=O)n(CC(=O)N3CCc4ccccc43)ccc12 (stereo not given) | 8.2% |
| NC(=O)C1(N2CCCCC2)CCN(C2CC(=O)N(Cc3ccc(N4CCCC4=O)cc3)C2=O)CC1 (stereo not given) | 22.1% |
| COC(=O)C(NC(=O)c1ccc(OC)cc1)(Nc1ncc(S(=O)(=O)c2ccc([N+](=O)[O-])cc2)s1)C(F)(F)F (stereo not given) | 33.8% |
| CCOc1ccc(-c2nnc(-c3ccco3)o2)cc1 | 19% |
| CCc1c(C)sc(NC(=O)c2cccs2)c1C(N)=O | 84.1% (active) |
| COC(=O)c1ccc(NC(=O)C(C)N2C(=O)c3ccccc3C2=O)cc1 (stereo not given) | 11.8% |
| CN(CC(=O)Nc1cccc2c1CCCC2)S(=O)(=O)c1ccc(Cl)cc1 | -15.4% |
| FC(F)(F)c1nnc2sc(-c3ccco3)nn12 | 10.3% |
| CCCCOC(=O)Cn1c(=N)n(CCN(CC)CC)c2ccccc21 | -29.6% |
| COc1ccccc1C(=O)C(O)c1ccccc1OC (stereo not given) | 55.8% (active) |
| O=C(CSc1ncccn1)NCCc1ccccc1 | 80.6% (active) |
| COc1ccc(-c2nn(-c3ccccc3)cc2C(=O)Nc2nc(CC(C)=O)ns2)cc1 | -1% |
| CCOCCCNC(=O)C(NC(=O)CNC(=O)c1ccccc1)c1ccc(C)cc1 (stereo not given) | -8.2% |
| O=S(=O)(O)CCN1CCOCC1 | 2.1% |
| Cn1c(CO)cnc1SCc1ccccc1 | 39.7% |
| COc1cccc(N(CC(=O)N2CCc3ccccc3C2)S(C)(=O)=O)c1 | 31.3% |
